Test results reported in PubChem BioAssay AID488789 (Broad Institute, 2010).
Results with a measured potency or affinity are listed apart. Inconclusive results are not listed. Active and inactive are the calls of the source.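 Rule for the calls: active = samples whose fitted half-maximal inhibition concentration is no more than ten times the top valid dose tested; inconclusive = flat response between -70 and -30, or invalid curve fit; inactive = flat within 30 of zero, potency above limit, or signal rising.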

biological target: Trypsin (Sus scrofa) (UniProt P00761); assay: trypsin protease activity blockade – biochemical, quenched peptide fluorescence, cherry-pick, selectivity assay for Rce1 protease inhibitor project, dose response (AID 488789); details: porcine trypsin, quenched peptide cleavage fluorescence; series mostly up to 10 µM; activity change, negative = inhibition: at the top concentration;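 note: more negative means stronger trypsin inhibition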
Sequence (P00761 whole entry, looked up): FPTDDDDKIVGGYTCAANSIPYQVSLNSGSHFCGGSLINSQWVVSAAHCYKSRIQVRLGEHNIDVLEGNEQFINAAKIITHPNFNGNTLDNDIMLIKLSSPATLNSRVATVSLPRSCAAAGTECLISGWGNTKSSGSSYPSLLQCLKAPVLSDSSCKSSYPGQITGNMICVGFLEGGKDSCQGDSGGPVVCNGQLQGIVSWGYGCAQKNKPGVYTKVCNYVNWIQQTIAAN

| SMILES | activity change, negative = inhibition |
| --- | --- |
| Cc1ccnc(-n2c(-c3ccco3)nc3ccccc3c2=O)c1 | -2.18% (inactive) |
| CC(=O)OCC[N+](C)(C)C | 3.93% (inactive) |
| c1ccc(CCCN2CCN(CCOC(c3ccccc3)c3ccccc3)CC2)cc1 | 10.9% (inactive) |
| Clc1ccc(C[n+]2c(-c3ccccc3)cc(-c3ccccc3)cc2-c2ccccc2)cc1 | 8.29% (inactive) |
| CCOc1ccc(C2C(C#N)=C(N)Oc3c2c(=O)oc2ccccc32)cc1 (stereo not drawn) | 13.7% (inactive) |
| O=[N+]([O-])c1ccc(C[n+]2c(-c3ccccc3)cc(-c3ccccc3)cc2-c2ccccc2)cc1 | 87.5% (inactive) |
| CCOC(=O)[C@@H]1[C@H]2COc3ccc(Br)cc3[C@@H]2N2C(=O)N(c3cccc(C)c3)C(=O)[C@]12C | 3.99% (inactive) |
| CN1CC(C(=O)c2ccc(Cl)cc2)C(c2ccc(Cl)cc2Cl)C1 (stereo not drawn) | 6.7% (inactive) |
| C=CCn1c(O)c(C(CC)=Nc2ccc(N(CC)CC)cc2)c(=O)[nH]c1=O | 11.1% (inactive) |
| CN1CCN(c2ccc([N+](=O)[O-])c(Sc3nncn3C)c2)CC1 | 6.55% (inactive) |
| Cc1ccc(-c2cc(-c3ccccc3)cc(-c3ccccc3)[n+]2-c2ccccc2)cc1 | -4.16% (inactive) |
| Cc1nccc2c1[nH]c1ccccc12 | 5.43% (inactive) |
| C=CC[N+]1(C)CC[C@]23c4c5ccc(O)c4O[C@H]2C(=O)CC[C@@]3(O)[C@H]1C5 (stereo partly drawn) | 11.1% (inactive) |
